Several values for one entry are separate records, joined by “and”; a condition that tells them apart may be missing. Identical values can stand only once. Screen size: about 5,500 compounds; about 2,000 (36%) were called active. Inconclusive results (about 18%) are left out. No stated cut-off is given here; in the data, active means normalized growth mostly below about 0.91 (no sharp cut-off); inconclusive means no clear call, values can overlap the other calls; inactive means mostly above about 0.92. Some of the results follow.
Assay: chemical genetic growth profiling, strain panel (AID 1159580);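 further: tested at 20 µM; growth read once vehicle control cultures reached saturation at 30 °C; 1 = growth at the plate median or of vehicle wells; lower values mean less growth of the strain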
Settings: S. cerevisiae deletion strains, growth OD

Measured: normalized growth

COc1cc(OC)c2c(=O)c(OC)c(-c3ccc(OC)c(OC)c3)oc2c1
inactive: locus YAL021C, strain ccr4, active compounds read low 1.01 | locus YAL026C, strain drs2, active compounds read low 1.02 | locus YAL030W, strain snc1, active compounds read low 1.02 | locus YBL061C, strain skt5, active compounds read low 1 | locus YBR009C, strain hhf1, active compounds read low 1.01 | locus YBR021W, strain FUR4, active compounds read low 0.952 | locus YBR023C, strain chs3, active compounds read low 1.01 | locus YBR171W, strain sec66, active compounds read low 1.04 | locus YBR229C, strain ROT2, active compounds read low 1 | locus YBR231C, strain swc5, active compounds read low 1 | locus YBR279W, strain paf1, active compounds read low 1.02 | locus YCL011C, strain gbp2, active compounds read low 1.01 | locus YCL016C, strain dcc1, active compounds read low 1.01 | locus YCL029C, strain bik1, active compounds read low 1.01 | locus YCL061C, strain MRC1, active compounds read low 1.02 | locus YCL069W, strain vba3, active compounds read low 1.02 | locus YCR088W, strain abp1, active compounds read low 1.03 | locus YDL005C, strain med2, active compounds read low 1.02 | locus YDL035C, strain GPR1, active compounds read low 0.996 | locus YDL040C, strain nat1, active compounds read low 1.01 | locus YDL074C, strain BRE1, active compounds read low 0.995 | locus YDL101C, strain DUN1, active compounds read low 1 | locus YDL185W, strain tfp1, active compounds read low 1.01 | locus YDL192W, strain arf1, active compounds read low 0.987 | locus YDR001C, strain nth1, active compounds read low 1.02 | locus YDR069C, strain doa4, active compounds read low 1.02 | locus YDR101C, strain arx1, active compounds read low 1.01 | locus YDR137W, strain rgp1, active compounds read low 1.06 | locus YDR150W, strain NUM1, active compounds read low 0.998 | locus YDR159W, strain sac3, active compounds read low 1.02 | locus YDR162C, strain NBP2, active compounds read low 0.98 | locus YDR195W, strain ref2 1.04 | locus YDR297W, strain sur2, active compounds read low 1.01 | locus YDR318W, strain mcm21, active compounds read low 0.977 | locus YDR334W, strain swr1, active compounds read low 1.02 | locus YDR335W, strain msn5, active compounds read low 1.03 | locus YDR388W, active compounds read low 0.995 | locus YDR392W, strain spt3, active compounds read low 0.91 | locus YDR502C, strain sam2, active compounds read low 1.01 | locus YEL003W, strain gim4, active compounds read low 1.02 | locus YEL037C, strain rad23, active compounds read low 1.02 | locus YEL061C, strain CIN8 (second series), active compounds read low 1.02 | locus YEL061C, strain CIN8, active compounds read low 1 | locus YER015W, strain faa2, active compounds read low 1.01 | locus YER016W, strain bim1, active compounds read low 1.01 | locus YER110C, active compounds read low 1.02 | locus YER111C, strain swi4, active compounds read low 1.03 | locus YER155C, strain BEM2 (second series), active compounds read low 1.02 | locus YER155C, strain BEM2, active compounds read low 1 | locus YER167W, strain BCK2, active compounds read low 1 | locus YFR010W, strain ubp6, active compounds read low 1.03 | locus YGL078C, strain dbp3, active compounds read low 1.02 | locus YGL086W, strain mad1, active compounds read low 1.01 | locus YGL167C, strain pmr1, active compounds read low 1 | locus YGL173C, strain kem1, active compounds read low 1.01 | locus YGL227W, strain vid30, active compounds read low 1.02 | locus YGL240W, strain doc1, active compounds read low 1.03 | locus YGL248W, strain PDE1, active compounds read low 0.97 | locus YGL253W, strain hxk2, active compounds read low 1.02 | locus YGR078C, strain PAC10, active compounds read low 0.958 | locus YGR135W, strain pre9, active compounds read low 0.968 | locus YGR252W, strain gcn5, active compounds read low 0.915 | locus YHR013C, strain ard1, active compounds read low 1.01 | locus YHR027C, strain rpn1, active compounds read low 1.01 | locus YHR030C, strain SLT2, active compounds read low 1.01 and 0.976 | locus YHR079C, strain IRE1 (second series), active compounds read low 1.02 | locus YHR079C, strain IRE1, active compounds read low 0.992 | locus YHR094C, strain hxt1, active compounds read low 1.01 | locus YHR129C, strain ARP1, active compounds read low 0.992 | locus YHR142W, strain chs7, active compounds read low 1.01 | locus YHR200W, strain rpn10, active compounds read low 1 | locus YIL066C, strain RNR3, active compounds read low 0.982 | locus YIL073C, strain SPO22, active compounds read low 1.03 | locus YIL125W, strain kgd1, active compounds read low 1.02 | locus YIR030C, strain dcg1, active compounds read low 1 | locus YJL092W, strain hpr5, active compounds read low 1.02 | locus YJL095W, strain BCK1 (second series), active compounds read low 1.01 | locus YJL095W, strain BCK1, active compounds read low 0.934 and 1 | locus YJL115W, strain asf1, active compounds read low 1.02 | locus YJL129C, strain trk1, active compounds read low 1.01 | locus YJL134W, strain LCB3, active compounds read low 1.01 | locus YJL154C, strain vps35, active compounds read low 1 | locus YJL164C, strain tpk1, active compounds read low 1.01 | locus YJL166W, strain qcr8, active compounds read low 1 | locus YJL168C, strain set2, active compounds read low 1.02 | locus YJL187C, strain SWE1 (second series), active compounds read low 0.996 | locus YJL187C, strain SWE1, active compounds read low 1.01 | locus YJR043C, strain POL32, active compounds read low 1 | locus YJR066W, strain TOR1, active compounds read low 0.941 | locus YJR075W, strain HOC1, active compounds read low 0.986 | locus YKL009W, strain mrt4, active compounds read low 1.02 | locus YKL068W, active compounds read low 1 | locus YKL085W, strain MDH1 (second series), active compounds read low 0.997 | locus YKL085W, strain MDH1, active compounds read low 0.997 | locus YKL160W, strain elf1, active compounds read low 0.995 | locus YKR001C, strain vps1, active compounds read low 0.994 | locus YKR026C, strain gcn3, active compounds read low 0.997 | locus YKR091W, strain srl3, active compounds read low 1.02 | locus YLL001W, strain dnm1, active compounds read low 1.03 | locus YLL026W, active compounds read low 1.01 | locus YLL041C, strain sdh2, active compounds read low 1.01 | locus YLR027C, strain aat2, active compounds read low 1.01 | locus YLR039C, strain RIC1, active compounds read low 0.976 | locus YLR058C, strain SHM2, active compounds read low 0.984 | locus YLR102C, strain apc9, active compounds read low 1.01 | locus YLR113W, strain HOG1, active compounds read low 0.978 | locus YLR221C, strain rsa3, active compounds read low 1.01 | locus YLR258W, strain gsy2, active compounds read low 1.02 | locus YLR262C, strain YPT6 (second series), active compounds read low 1.08 | locus YLR262C, strain YPT6, active compounds read low 0.984 | locus YLR268W, strain sec22, active compounds read low 1.03 | locus YLR320W, strain mms22, active compounds read low 0.985 | locus YLR330W, strain CHS5, active compounds read low 1.01 | locus YLR342W, strain FKS1 (second series), active compounds read low 0.973 | locus YLR342W, strain FKS1, active compounds read low 1.01 | locus YLR357W, strain rsc2, active compounds read low 1.02 | locus YLR370C, strain arc18, active compounds read low 1.01 | locus YLR371W, strain rom2, active compounds read low 1.02 | locus YLR384C, strain iki3, active compounds read low 1.01 | locus YLR418C, strain cdc73, active compounds read low 0.954 | locus YML016C, strain PPZ1, active compounds read low 0.992 | locus YML032C, strain rad52, active compounds read low 0.987 | locus YML120C, strain ndi1, active compounds read low 1.02 | locus YML124C, strain tub3, active compounds read low 1 | locus YMR058W, strain fet3, active compounds read low 1.03 | locus YMR078C, strain ctf18, active compounds read low 1.01 | locus YMR125W, strain sto1, active compounds read low 1.03 | locus YMR129W, active compounds read low 1.03 | locus YMR205C, strain PFK2, active compounds read low 1.03 | locus YMR223W, strain ubp8, active compounds read low 0.972 | locus YMR231W, strain pep5, active compounds read low 1.02 | locus YMR263W, strain SAP30, active compounds read low 0.996 | locus YMR307W, strain GAS1, active compounds read low 0.981 | locus YNL067W, strain RPL9B, active compounds read low 1 | locus YNL071W, strain lat1, active compounds read low 1.01 | locus YNL153C, strain GIM3, active compounds read low 0.972 | locus YNL183C, strain NPR1, active compounds read low 0.926 | locus YNL209W, strain ssb2, active compounds read low 1.01 | locus YNL233W, strain BNI4, active compounds read low 0.955 | locus YNL248C, strain rpa49, active compounds read low 1.02 | locus YNL250W, strain rad50, active compounds read low 1.03 | locus YNL271C, strain bni1, active compounds read low 1.02 | locus YNL298W, strain CLA4, active compounds read low 0.998 | locus YNL307C, strain MCK1, active compounds read low 1.01 | locus YNL322C, strain KRE1 (second series), active compounds read low 1.02 | locus YNR049C, strain mso1, active compounds read low 1.02 | locus YNR052C, strain pop2, active compounds read low 0.993 | locus YOL006C, strain TOP1, active compounds read low 1.03 | locus YOL012C, strain htz1 0.947 | locus YOL147C, strain pex11, active compounds read low 1.02 | locus YOR001W, strain rrp6, active compounds read low 1.01 | locus YOR061W, strain CKA2, active compounds read low 1.01 | locus YOR069W, strain VPS5, active compounds read low 1.01 | locus YOR070C, strain gyp1, active compounds read low 1.03 | locus YOR080W, strain dia2, active compounds read low 1.01 | locus YOR083W, strain WHI5, active compounds read low 0.997 | locus YOR106W, strain vam3, active compounds read low 0.992 | locus YOR136W, strain idh2, active compounds read low 1.02 | locus YOR144C, strain elg1, active compounds read low 1.01 | locus YOR184W, strain ser1, active compounds read low 0.992 | locus YOR231W, strain MKK1, active compounds read low 1.01 | locus YOR265W, strain rbl2, active compounds read low 1 | locus YOR270C, strain vph1, active compounds read low 1.09 | locus YOR290C, strain snf2, active compounds read low 1 | locus YOR316C, strain cot1, active compounds read low 1.01 | locus YPL051W, strain arl3, active compounds read low 0.993 | locus YPL078C, strain atp4, active compounds read low 1.02 | locus YPL106C, strain sse1, active compounds read low 0.999 | locus YPL240C, strain hsp82, active compounds read low 1 | locus YPL256C, strain CLN2, active compounds read low 0.976 | locus YPR119W, strain clb2, active compounds read low 1.01 | locus YPR141C, strain kar3, active compounds read low 1.02 | locus YPR163C, strain tif3, active compounds read low 1 | locus YPR167C, strain met16, active compounds read low 1.04 | strain wtn01, active compounds read low 1.04
